# The panel holds about 83,000 compounds, 20% with a hit somewhere; the sample as a whole holds those more often.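 Treatment: one concentration, 48 hours, 96-well format. Scoring: percent growth, with anything below 10 considered active.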 Unmarked numbers belong to inactive results. The source made the active and inactive calls.
# Key:
# Assay in all cases: NCI-60 one-dose screen, 48 h (100 = growth as untreated, 0 = no growth, -100 = all killed)
# Details in all cases: 10 µM unless noted
# [1] = test system: NCI-H23 lung
# [2] = test system: NCI-H226 lung
# [3] = test system: NCI-H322M lung
# [4] = test system: HOP-62 NSCLC
# [5] = test system: NCI-H460 lung
# [6] = test system: HOP-92 NSCLC
# [7] = test system: NCI-H522 lung
# [8] = test system: A549/ATCC NSCLC
# [9] = test system: 786-0 renal
# [10] = test system: COLO 205 colon
# [11] = test system: DU-145 prostate
# [12] = test system: MALME-3M melanoma
# [13] = test system: MDA-MB-231 breast
# [14] = test system: RXF 393 renal
# [15] = test system: SF-268 CNS
# [16] = test system: SF-295 CNS
# [17] = test system: SF-539 CNS
# [18] = test system: UACC-257 melanoma
# [19] = test system: M14 melanoma
# [20] = test system: K-562 leukemia
Structure (SMILES),growth [1],growth [2],growth [3],growth [4],growth [5],growth [6],growth [7],growth [8],growth [9],growth [10],growth [11],growth [12],growth [13],growth [14],growth [15],growth [16],growth [17],growth [18],growth [19],growth [20]
O=C(Nc1ccc(C(F)(F)F)cc1)Nc1ccc2oc(=O)ccc2c1,3.56% (active),26.6%,41.1%,50.1%,15.9%,-5.11% (active),-10.4% (active),14.1%,53.8%,-26.4% (active),27.9%,-1.86% (active),14.6%,56.5%,50.9%,-7.66% (active),32.2%,0.986% (active),16.3%,
NS(=O)(=O)c1ccc(-n2cc(-c3cccc(NC(=O)c4cc(C(F)(F)F)cc(C(F)(F)F)c4)c3)nn2)cc1,41.1%,27.5%,65.8%,15%,71.4%,-16.9% (active),75.4%,56.7%,44.2%,91.7%,69.7%,63.7%,,,45.3%,31.4%,35.1%,91.1%,65%,52.7%
Cc1c(C(=O)NNC(=O)c2ccc(Cl)cc2)nnn1-c1ccc(Cl)cc1,106%,95.3%,89.7%,97.3%,104%,79.1%,96.9%,95.2%,94.2%,97.2%,108%,86.9%,,92.7%,105%,82.7%,99.6%,94.1%,93.6%,86.3%
N#Cc1cnn(C(=O)c2ccccc2Br)c1NC(=O)c1ccc(Br)cc1Cl,104%,99.2%,100%,97.9%,105%,111%,102%,93.9%,95.8%,102%,108%,95.8%,,100%,116%,94.9%,96.9%,98.5%,101%,105%
O=C1C(=Nc2ccc(F)c(Cl)c2)c2cccc3cccc1c23,90.9%,91.9%,85.2%,81.2%,78%,96.9%,104%,89.6%,91.8%,94%,80.3%,49.8%,59.6%,107%,68.6%,47.3%,26.8%,49%,63.2%,
Cc1ccc(NC(=O)[C@]23CCC(C)(C)CC2C2=CCC4[C@@]5(C)C[C@@H](O)[C@H](O)[C@@](C)(CO)C5CC[C@@]4(C)[C@]2(C)CC3)cc1 (some centres not stated),29.5%,9.45% (active),69.3%,47.2%,3.15% (active),,12.3%,20.5%,17.1%,-65.9% (active),45.6%,49.5%,-8.63% (active),-38.6% (active),48.5%,21.8%,28.1%,39.8%,38.3%,11.6%
O=C(COc1ccc(NC(=O)Nc2ccc(Cl)c(Cl)c2)cc1)N=Nc1c(O)[nH]c2ccc(Cl)cc12,-19.5% (active),-42.8% (active),-5.99% (active),-61.3% (active),14.1%,,-55.8% (active),-39.1% (active),-52.5% (active),-54.4% (active),-31.3% (active),-76.6% (active),-66.5% (active),-53% (active),-12.3% (active),-61% (active),-90.2% (active),-72.2% (active),-71.2% (active),4.71% (active)
COc1ccc(C(=O)/C=C/c2cccc(Cl)c2Cl)cc1S(N)(=O)=O,-15.6% (active),18.7%,11.5%,-69.2% (active),-0.608% (active),21.9%,-56.3% (active),-2.67% (active),-71.2% (active),-79.3% (active),-76.3% (active),23.1%,1.88% (active),-71% (active),18%,-38.1% (active),-75.5% (active),34.8%,-76.9% (active),
Cc1ccc(S(=O)(=O)c2nc(S(=O)(=O)c3ccc(C)cc3)c(N3CCC(O)CC3)s2)cc1,62.5%,84.6%,77.3%,97.5%,46.2%,,19.7%,62.1%,77.1%,98%,70%,92.2%,71.8%,33.6%,70.3%,96.6%,73.7%,81.6%,71.2%,29%
COc1ccc(C2CC(c3ccc(S(=O)(=O)NCCNc4nc(Nc5ccc(F)cc5)nc(N(C)C)n4)cc3)=Nc3c(N)nc(N)nc3N2)cc1 (configuration not stated),90.4%,84.4%,96.6%,90.3%,73.6%,,89.4%,91.3%,50.2%,82.8%,102%,106%,64.2%,53.3%,73.8%,94.8%,75.4%,100%,81.9%,35.6%
COc1c(F)ccc(C(=O)Nc2ccc3nc(NC(=O)C4CCCN(S(=O)(=O)C5CC5)C4)sc3c2)c1F (configuration not stated),31.5%,34.8%,65.2%,68.4%,48.5%,,40.7%,54%,31.1%,32.4%,66.8%,43.5%,46.7%,-4.35% (active),76.2%,18.1%,37.6%,20.9%,50.3%,20.5%
CN1CCN(Cc2ccc(C(=O)Nc3cccc(C#Cc4cccc5[nH]nc(N)c45)c3)cc2C(F)(F)F)CC1,-87.3% (active),-84% (active),-98.3% (active),-90.1% (active),-25.3% (active),-87.7% (active),-64.3% (active),-88.8% (active),-99.4% (active),-87% (active),-68% (active),-82.6% (active),-90.8% (active),-93.6% (active),-59% (active),-93.4% (active),-97.5% (active),-94.7% (active),-95.6% (active),
COc1cc(OC)cc(-c2cc3ccc(N(C)C)cc3c(=O)[nH]2)c1,44.1%,23%,52.9%,53%,9.42% (active),94.2%,-19.2% (active),24.4%,29.9%,-44.8% (active),21.5%,59.3%,33.1%,80.5%,36.3%,16.2%,-1.21% (active),75.7%,10.7%,
Cc1cc(N=C2NC(=O)CS2)n[nH]1,110%,132%,95.5%,116%,113%,115%,103%,109%,103%,108%,119%,94.8%,104%,128%,95.8%,101%,97.6%,118%,96.5%,
O=C(c1ccc(OCCN2CCOCC2)cc1)C1[C@H](c2ccc(Cl)cc2)[C@@H](c2ccccc2)NC12C(=O)Nc1ccc(Cl)cc12 (some centres not stated),37.9%,48.3%,55.6%,67.7%,10.1%,,16.3%,22.9%,16.6%,-20.1% (active),45.8%,69.3%,28.7%,2.65% (active),43.8%,27.4%,41.5%,45.4%,23.2%,4.95% (active)
NS(=O)(=O)c1ccc(-n2cc(-c3cccc(NC(=O)c4cc(N5CCOCC5)cc(C(F)(F)F)c4)c3)nn2)cc1,54.7%,26.2%,71.4%,12.9%,64.3%,9.47% (active),38.2%,76.7%,44.9%,76.9%,83%,54.1%,37.4%,,41.1%,54%,19.3%,66.3%,78.8%,

# Source: PubChem BioAssay (NCI)
